# Measurements: publication PMC7862700, “An all-to-all approach to the identification of sequence-specific readers for epigenetic DNA modifications on cytosine”
# Columns and labels:
# Assay in all cases: DAPPL (digital affinity profiling via proximity ligation, sequencing); 10 mM Tris-HCl pH 7.5, 50 mM NaCl, 1 mM DTT, 4% glycerol, room temperature, 30 min; GST-TFs on glutathione beads, 16-mer random dsDNA library, 0.1% formaldehyde crosslink after washing; high values mean tight binding
# Conditions in all cases: protein: recombinant; tags: N-terminal GST; dsDNA, one strand shown
# ETV1 = ETV1 (Homo sapiens, UniProt P50549 1-477)
# Sequence of ETV1 (P50549 whole entry, the tested form may be a part): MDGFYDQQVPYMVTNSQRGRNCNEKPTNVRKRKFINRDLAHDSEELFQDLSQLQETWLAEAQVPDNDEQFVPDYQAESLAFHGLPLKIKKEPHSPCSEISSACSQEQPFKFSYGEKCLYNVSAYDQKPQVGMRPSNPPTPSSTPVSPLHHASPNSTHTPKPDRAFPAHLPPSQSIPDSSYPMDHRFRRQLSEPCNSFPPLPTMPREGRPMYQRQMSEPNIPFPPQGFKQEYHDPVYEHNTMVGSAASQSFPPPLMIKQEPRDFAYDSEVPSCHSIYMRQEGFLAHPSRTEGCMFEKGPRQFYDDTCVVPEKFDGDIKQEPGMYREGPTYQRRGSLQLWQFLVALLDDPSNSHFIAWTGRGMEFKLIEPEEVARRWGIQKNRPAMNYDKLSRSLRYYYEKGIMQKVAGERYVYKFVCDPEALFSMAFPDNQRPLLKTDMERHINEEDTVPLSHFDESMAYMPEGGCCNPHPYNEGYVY
# Outline: (§1)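 GST fusions of human transcription factors were expressed in yeast and captured with glutathione beads. Once given DNA barcodes and pooled alongside a tag-only sample, they were incubated for 30 min at room temperature with 200 nmole of a random double-stranded 16-mer DNA library in Tris/NaCl/DTT/glycerol buffer, then washed, crosslinked (0.1% formaldehyde), proximity-ligated, PCR-amplified and sequenced on an Illumina NextSeq500. The binding signal of each hexamer is its read frequency for a factor divided by its frequency for the tag-only sample.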
# ERF = target: T1, ERF (Homo sapiens, UniProt P50548 1-548)
# T1 sequence: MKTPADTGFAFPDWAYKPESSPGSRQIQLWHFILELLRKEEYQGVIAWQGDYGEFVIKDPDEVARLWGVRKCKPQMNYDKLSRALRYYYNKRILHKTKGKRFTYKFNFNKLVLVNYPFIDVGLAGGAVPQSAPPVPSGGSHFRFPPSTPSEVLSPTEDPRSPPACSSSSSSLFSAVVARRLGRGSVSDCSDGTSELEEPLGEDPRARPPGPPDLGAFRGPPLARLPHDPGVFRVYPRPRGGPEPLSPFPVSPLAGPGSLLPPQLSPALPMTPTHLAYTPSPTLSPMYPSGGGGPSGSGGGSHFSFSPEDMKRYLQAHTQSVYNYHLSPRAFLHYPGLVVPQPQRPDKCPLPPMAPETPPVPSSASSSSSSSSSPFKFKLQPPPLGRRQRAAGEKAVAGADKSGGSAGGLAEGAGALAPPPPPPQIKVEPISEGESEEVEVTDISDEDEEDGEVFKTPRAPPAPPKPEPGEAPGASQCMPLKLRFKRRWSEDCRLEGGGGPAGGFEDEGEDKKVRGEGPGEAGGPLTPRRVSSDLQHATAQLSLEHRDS
# Outline: as §1
# ETV3L = target: T2, ETV3L (Homo sapiens, UniProt Q6ZN32 1-361)
# T2 sequence: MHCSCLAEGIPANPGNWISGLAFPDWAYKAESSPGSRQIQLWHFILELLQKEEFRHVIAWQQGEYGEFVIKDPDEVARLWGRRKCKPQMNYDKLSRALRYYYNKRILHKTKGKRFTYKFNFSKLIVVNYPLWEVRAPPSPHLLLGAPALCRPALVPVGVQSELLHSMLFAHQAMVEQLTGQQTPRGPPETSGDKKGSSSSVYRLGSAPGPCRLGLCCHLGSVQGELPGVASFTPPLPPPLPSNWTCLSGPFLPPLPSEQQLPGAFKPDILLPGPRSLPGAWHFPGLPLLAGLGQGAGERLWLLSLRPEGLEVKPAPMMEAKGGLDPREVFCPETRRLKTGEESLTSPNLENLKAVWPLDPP
# Outline: as §1
# ETS2 = target: T3, ETS2 (Homo sapiens, UniProt P15036 1-469)
# T3 sequence: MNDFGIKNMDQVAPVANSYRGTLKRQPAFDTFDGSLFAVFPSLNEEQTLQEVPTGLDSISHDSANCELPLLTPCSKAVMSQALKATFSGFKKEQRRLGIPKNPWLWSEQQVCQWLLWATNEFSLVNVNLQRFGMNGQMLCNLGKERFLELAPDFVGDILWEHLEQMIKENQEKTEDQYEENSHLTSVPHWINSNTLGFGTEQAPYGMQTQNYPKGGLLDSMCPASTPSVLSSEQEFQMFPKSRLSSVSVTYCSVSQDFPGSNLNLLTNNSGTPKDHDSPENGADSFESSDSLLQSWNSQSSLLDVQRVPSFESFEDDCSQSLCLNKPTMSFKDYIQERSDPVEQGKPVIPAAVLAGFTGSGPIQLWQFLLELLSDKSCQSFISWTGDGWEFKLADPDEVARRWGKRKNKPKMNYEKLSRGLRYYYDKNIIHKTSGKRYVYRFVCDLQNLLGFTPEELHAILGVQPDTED
# Outline: as §1
# SPDEF = target: T4, SPDEF (Homo sapiens, UniProt O95238 1-335)
# T4 sequence: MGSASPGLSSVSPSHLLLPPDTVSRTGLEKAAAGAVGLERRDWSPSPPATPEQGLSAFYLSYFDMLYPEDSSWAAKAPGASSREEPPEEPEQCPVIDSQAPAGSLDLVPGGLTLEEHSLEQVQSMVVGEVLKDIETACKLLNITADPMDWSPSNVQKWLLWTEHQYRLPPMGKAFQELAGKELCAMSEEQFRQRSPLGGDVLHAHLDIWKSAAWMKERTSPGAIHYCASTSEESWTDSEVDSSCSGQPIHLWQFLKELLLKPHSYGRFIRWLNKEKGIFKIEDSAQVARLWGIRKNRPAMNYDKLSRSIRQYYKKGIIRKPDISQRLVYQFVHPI
# Outline: as §1
# ETV7 = target: T5, ETV7 (Homo sapiens, UniProt Q9Y603 1-341)
# T5 sequence: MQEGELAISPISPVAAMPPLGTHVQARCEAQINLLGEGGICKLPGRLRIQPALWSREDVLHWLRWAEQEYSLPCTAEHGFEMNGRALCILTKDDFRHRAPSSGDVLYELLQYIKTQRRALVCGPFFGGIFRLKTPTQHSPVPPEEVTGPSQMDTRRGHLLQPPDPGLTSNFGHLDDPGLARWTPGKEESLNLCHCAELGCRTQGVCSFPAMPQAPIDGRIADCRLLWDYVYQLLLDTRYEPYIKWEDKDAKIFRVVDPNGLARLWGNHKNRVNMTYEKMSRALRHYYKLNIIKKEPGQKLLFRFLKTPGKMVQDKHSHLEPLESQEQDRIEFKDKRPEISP
# Outline: as §1
# ELF5 = target: T6, ELF5 (Homo sapiens, UniProt Q9UKW6-2 1-255)
# T6 sequence: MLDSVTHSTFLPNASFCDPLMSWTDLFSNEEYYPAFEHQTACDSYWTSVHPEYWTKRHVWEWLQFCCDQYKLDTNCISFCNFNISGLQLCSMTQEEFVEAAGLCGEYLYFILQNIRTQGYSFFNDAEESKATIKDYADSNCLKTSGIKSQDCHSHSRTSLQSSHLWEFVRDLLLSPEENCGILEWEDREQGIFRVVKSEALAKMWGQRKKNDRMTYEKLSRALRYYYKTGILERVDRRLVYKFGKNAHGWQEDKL
# Outline: as §1
# ETV3 = target: T7, ETV3 (Homo sapiens, UniProt P41162-2 1-143)
# T7 sequence: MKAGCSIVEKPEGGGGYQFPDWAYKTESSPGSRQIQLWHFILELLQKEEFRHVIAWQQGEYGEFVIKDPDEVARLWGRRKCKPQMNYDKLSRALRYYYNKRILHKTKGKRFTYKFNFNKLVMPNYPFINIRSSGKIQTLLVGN
# Outline: as §1
# ETV6 = ETV6 (Homo sapiens, UniProt P41212 1-452)
# Sequence of ETV6 (P41212 whole entry): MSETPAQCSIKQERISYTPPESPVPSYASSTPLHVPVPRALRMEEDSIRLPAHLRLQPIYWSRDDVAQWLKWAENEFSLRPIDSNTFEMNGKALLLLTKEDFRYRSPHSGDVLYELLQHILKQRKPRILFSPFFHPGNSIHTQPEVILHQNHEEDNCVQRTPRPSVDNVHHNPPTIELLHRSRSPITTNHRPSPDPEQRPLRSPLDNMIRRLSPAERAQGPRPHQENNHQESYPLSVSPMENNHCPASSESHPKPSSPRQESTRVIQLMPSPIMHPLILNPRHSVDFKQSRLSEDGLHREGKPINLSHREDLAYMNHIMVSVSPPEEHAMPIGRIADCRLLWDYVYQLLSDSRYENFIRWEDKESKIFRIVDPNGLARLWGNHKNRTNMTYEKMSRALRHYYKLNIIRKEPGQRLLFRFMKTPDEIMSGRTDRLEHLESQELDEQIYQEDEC
# Outline: as §1
sequence,measurement,setting,value
TTTACT,binding signal,ETV1,"1.48 fold enrichment (6-mer frequency, TF over GST control)"
same,binding signal,ERF,"1.3 fold enrichment (6-mer frequency, TF over GST control)"
same,binding signal,ETV3L,"1.42 fold enrichment (6-mer frequency, TF over GST control)"
same,binding signal,ETS2,"1.44 fold enrichment (6-mer frequency, TF over GST control)"
same,binding signal,SPDEF,"1.44 fold enrichment (6-mer frequency, TF over GST control)"
same,binding signal,ETV7,"1.57 fold enrichment (6-mer frequency, TF over GST control)"
same,binding signal,ELF5,"1.36 fold enrichment (6-mer frequency, TF over GST control)"
same,binding signal,ETV3,"1.53 fold enrichment (6-mer frequency, TF over GST control)"
same,binding signal,ETV6,"1.44 fold enrichment (6-mer frequency, TF over GST control)"
